What was measured:
Conditions in all cases: concentration: 1 μM, replicates: in singlicate; n = 1
PAK6 = test system: PAK6
PAK7 = test system: PAK7
PCTK1 = test system: T1, PCTK1
T1 construct: gene CDK16

PCTK2 = test system: T2, PCTK2
T2 construct: gene CDK17

PCTK3 = test system: T3, PCTK3
T3 construct: gene CDK18

PDGFRA = test system: PDGFRA
PDGFRB = test system: PDGFRB
PDPK1 = test system: PDPK1
PFTAIRE2 = test system: PFTAIRE2
PFTK1 = test system: T4, PFTK1
T4 construct: gene CDK14
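Note: KINOMEscan kinase panel screen.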

SMILES | %Inh (PAK6) [%] | %Inh (PAK7) [%] | %Inh (PCTK1) [%] | %Inh (PCTK2) [%] | %Inh (PCTK3) [%] | %Inh (PDGFRA) [%] | %Inh (PDGFRB) [%] | %Inh (PDPK1) [%] | %Inh (PFTAIRE2) [%] | %Inh (PFTK1) [%]
Cc1cc(-c2ccc3c(c2)CC[C@@H](N[C@@H](C)c2ccccc2)C3)cnc1N.Cl [GW412617] | 5 | 15 | 6 | 0 | 0 | 0 | 75 | 22 | 6 | 0
Cc1ccc(NC(=O)Nc2cccc(Cl)c2)cc1-c1ccc(C(=O)Nc2ccncc2)cc1 [GSK1398468] | 0 | 1 | 0 | 0 | 0 | 43 | 99.9 | 0 | 16 | 20
Cc1ccc(NC(=O)Nc2cc(C(C)(C)C)nn2-c2ccccc2)cc1 [GSK1014915] | 0 | 0 | 6 | 0 | 27 | 36 | 98.9 | 0 | 10 | 9
Cc1ccc(C(=O)Nc2ccc(Nc3ccnc4cc(-c5ccccn5)ccc34)cc2O)cc1.Cl [GW440146] | 8 | 0 | 0 | 0 | 24 | 54 | 86 | 0 | 26 | 18
CC(=O)Nc1nc2cnc(Nc3cc(NC(=O)c4cccc(CCC#N)c4)ccc3C)nc2s1 | 19 | 0 | 9 | 6 | 8 | 94.3 | 100 | 4 | 0 | 12
Fc1cccc(COc2nnc(-c3ccc4c(c3)CCO4)o2)c1 | 38 | 17 | 8 | 6 | 0 | 28 | 0 | 0 | 7 | 2
C[C@@H]1CCCCN1c1cc(-c2ccc3c(N)n[nH]c3c2)nc(N)n1 [GSK2258759] | 0 | 0 | 5 | 0 | 0 | 0 | 6 | – | 3 | 17
CCCc1ccc(S(=O)(=O)NC2CCN(c3ccnc(Nc4ccc(F)cc4)n3)C2)cc1 (stereo not drawn) [GSK1379715] | 0 | 0 | 0 | 0 | 19 | 0 | 16 | 82 | 0 | 1
Cc1ccccc1-n1cnc2c(N)ncnc21 [SKF-97510] | 12 | 0 | 0 | 0 | 0 | 0 | 0 | 6 | 0 | 0
O=C(Nc1n[nH]c2nc(-c3nccs3)c(Br)cc12)C1CC1 [SB-742251] | 0 | 0 | 45 | 18 | 26 | 0 | 14 | 0 | 4 | 14
O=C(Nc1ccc2c(c1)OCO2)NC1CCN(c2ccnc(Nc3ccc(F)cc3)n2)C1 (stereo not drawn) [GSK1379724] | 22 | 0 | 3 | 0 | 3 | 0 | 31 | 0 | 8 | 8
COc1cc2ncn(-c3cc(OCC4CCCO4)c(C(N)=O)s3)c2cc1OC (stereo not drawn) [GSK204607] | 0 | 12 | 0 | 0 | 0 | 0 | 32 | 0 | 1 | 24
COc1ccccc1CNC(=O)c1cc(C(=O)c2ccccc2C)c[nH]1 [GSK364507] | 0 | 0 | 4 | 0 | 27 | 0 | 52 | 0 | 0 | 22
NC(=O)c1nnc2ccccc2c1N | 4 | 0 | 6 | 0 | 7 | 12 | 9 | 7 | 14 | 5
COc1ccc(CNC(=O)NC2CCN(c3ccnc(Nc4cc(OC)c(OC)c(OC)c4)n3)C2)cc1 (stereo not drawn) [GSK1379748] | 0 | 2 | 7 | 0 | 0 | 15 | 54 | 0 | 9 | 0
Cl.NC(=O)c1cccc(Nc2nccc(Nc3ccc(Oc4cccc(Cl)c4)c(Cl)c3)n2)c1 [GW659008] | 0 | 5 | 0 | 7 | 9 | 0 | 68 | 0 | 4 | 8
